For four compounds, inhibition results are on record in ChEMBL document CHEMBL1961873, “Compounds: GSK PKIS; Assays: Nanosyn kinase panel” (2012).

Assay [1] deals with High affinity nerve growth factor receptor (Homo sapiens) (UniProt P04629). The note with it: at 1 µM.
Assay [2] has as its target BDNF/NT-3 growth factors receptor (Homo sapiens) (UniProt Q16620). To be noted: at 0.1 µM.
Assay [3] has the same target. The note with it: at 1 µM.
The target in assay [4] is NT-3 growth factor receptor (Homo sapiens) (UniProt Q16288). The note with it: at 0.1 µM.
Chain of NT-3 growth factor receptor (Homo sapiens) (Q16288 32-839 limits assumed): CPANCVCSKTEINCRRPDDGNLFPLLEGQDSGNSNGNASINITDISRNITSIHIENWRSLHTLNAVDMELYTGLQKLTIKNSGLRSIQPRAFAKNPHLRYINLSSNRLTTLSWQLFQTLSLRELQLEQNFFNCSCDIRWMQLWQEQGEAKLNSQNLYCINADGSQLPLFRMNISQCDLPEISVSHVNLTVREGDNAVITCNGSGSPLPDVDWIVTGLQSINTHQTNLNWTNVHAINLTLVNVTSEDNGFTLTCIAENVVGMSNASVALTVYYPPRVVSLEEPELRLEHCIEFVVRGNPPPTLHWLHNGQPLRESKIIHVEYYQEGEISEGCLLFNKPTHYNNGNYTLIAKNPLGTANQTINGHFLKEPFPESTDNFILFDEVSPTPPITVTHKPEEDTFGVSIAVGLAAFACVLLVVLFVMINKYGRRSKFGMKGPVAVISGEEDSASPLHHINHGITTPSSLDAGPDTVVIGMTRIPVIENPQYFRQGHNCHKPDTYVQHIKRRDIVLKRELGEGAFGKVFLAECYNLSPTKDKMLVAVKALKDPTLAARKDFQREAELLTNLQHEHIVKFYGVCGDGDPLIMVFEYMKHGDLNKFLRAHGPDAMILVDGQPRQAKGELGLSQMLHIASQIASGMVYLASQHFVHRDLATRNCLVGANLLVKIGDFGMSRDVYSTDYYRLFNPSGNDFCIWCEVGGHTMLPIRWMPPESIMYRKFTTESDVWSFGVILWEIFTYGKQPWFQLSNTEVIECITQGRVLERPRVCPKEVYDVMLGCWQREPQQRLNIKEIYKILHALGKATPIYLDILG
For assay [5] the target is unchanged. To be noted: at 1 µM.
The target of assay [6] is T1, Tyrosine-protein kinase TXK (Homo sapiens) (UniProt P42681).
T1 sequence (whole entry): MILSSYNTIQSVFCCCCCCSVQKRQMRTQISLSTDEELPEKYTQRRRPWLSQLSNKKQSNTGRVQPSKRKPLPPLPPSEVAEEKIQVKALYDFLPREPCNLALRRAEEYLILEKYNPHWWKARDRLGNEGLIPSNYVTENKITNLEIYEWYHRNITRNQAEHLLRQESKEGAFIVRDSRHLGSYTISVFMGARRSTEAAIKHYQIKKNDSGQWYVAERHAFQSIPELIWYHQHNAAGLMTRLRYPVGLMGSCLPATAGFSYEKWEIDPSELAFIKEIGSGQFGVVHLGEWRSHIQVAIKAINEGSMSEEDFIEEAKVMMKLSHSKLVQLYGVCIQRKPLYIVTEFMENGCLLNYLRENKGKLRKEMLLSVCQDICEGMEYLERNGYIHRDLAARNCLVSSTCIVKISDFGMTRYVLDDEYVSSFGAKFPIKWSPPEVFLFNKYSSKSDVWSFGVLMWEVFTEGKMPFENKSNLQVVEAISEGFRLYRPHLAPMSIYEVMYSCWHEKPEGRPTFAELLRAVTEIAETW
The note with it: at 0.1 µM.

Assay [7] concerns the target T1, Tyrosine-protein kinase TXK (Homo sapiens). To be noted: at 1 µM.
The target in assay [8] is Non-receptor tyrosine-protein kinase TYK2 (Homo sapiens) (UniProt P29597). The note with it: at 0.1 µM.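 Further: each value is a mean of the inhibition readings.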
Chain of Non-receptor tyrosine-protein kinase TYK2 (Homo sapiens) (P29597 whole entry): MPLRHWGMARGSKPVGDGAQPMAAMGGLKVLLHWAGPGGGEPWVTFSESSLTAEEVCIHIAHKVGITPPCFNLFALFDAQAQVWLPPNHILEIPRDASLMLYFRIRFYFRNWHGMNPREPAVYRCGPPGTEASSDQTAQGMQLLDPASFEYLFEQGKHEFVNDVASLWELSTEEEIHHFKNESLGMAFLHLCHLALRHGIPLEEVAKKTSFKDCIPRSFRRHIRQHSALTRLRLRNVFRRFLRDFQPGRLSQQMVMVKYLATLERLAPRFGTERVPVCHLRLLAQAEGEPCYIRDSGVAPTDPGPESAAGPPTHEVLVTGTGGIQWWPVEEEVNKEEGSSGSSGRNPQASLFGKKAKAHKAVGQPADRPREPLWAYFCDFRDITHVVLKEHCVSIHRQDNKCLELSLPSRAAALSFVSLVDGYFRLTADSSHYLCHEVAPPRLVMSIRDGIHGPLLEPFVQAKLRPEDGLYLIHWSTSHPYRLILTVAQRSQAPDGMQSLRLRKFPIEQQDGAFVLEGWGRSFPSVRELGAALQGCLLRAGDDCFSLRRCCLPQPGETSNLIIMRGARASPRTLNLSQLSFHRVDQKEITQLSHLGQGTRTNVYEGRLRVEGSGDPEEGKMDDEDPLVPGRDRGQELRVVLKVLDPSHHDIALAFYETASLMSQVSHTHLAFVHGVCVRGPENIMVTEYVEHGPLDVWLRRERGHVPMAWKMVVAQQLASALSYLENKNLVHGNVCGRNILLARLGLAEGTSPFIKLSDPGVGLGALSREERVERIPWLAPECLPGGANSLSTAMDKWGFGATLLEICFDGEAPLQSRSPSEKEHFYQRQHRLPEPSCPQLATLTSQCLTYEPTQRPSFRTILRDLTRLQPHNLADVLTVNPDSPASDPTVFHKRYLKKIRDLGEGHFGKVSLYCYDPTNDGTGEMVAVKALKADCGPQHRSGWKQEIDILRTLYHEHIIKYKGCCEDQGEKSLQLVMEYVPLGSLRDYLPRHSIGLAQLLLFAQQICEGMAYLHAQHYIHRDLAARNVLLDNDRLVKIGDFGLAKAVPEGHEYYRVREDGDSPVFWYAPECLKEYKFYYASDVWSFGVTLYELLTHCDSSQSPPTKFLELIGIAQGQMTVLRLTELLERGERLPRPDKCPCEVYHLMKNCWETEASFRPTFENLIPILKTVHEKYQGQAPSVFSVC
Assay [9] addresses T2, Dual specificity protein kinase TTK (Homo sapiens) (UniProt P33981).
T2 sequence (whole entry): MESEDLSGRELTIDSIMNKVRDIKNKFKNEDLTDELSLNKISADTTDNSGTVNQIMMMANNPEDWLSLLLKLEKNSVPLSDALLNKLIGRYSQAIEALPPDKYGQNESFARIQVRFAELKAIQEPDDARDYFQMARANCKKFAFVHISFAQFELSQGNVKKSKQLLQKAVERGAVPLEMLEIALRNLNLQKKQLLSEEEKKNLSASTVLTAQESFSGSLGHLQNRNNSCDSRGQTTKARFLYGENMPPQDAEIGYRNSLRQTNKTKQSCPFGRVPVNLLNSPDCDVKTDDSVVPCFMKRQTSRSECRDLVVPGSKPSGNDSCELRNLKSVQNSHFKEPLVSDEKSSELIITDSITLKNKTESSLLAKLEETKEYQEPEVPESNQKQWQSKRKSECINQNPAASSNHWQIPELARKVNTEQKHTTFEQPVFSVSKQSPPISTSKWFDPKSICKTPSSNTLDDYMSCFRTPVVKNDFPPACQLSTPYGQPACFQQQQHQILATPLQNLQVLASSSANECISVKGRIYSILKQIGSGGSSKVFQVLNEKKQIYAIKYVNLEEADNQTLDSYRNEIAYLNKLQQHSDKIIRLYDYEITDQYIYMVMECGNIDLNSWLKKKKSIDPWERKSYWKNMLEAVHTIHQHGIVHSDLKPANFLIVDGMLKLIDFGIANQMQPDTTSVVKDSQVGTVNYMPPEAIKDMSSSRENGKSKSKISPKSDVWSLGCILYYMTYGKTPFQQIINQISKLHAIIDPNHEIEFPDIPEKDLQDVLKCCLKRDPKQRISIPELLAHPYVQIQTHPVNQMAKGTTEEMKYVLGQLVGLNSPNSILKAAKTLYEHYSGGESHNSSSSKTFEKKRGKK
The note with it: at 1 µM.

The target in assay [10] is T3, Aurora kinase A (Homo sapiens) (UniProt O14965).
T3 sequence (whole entry): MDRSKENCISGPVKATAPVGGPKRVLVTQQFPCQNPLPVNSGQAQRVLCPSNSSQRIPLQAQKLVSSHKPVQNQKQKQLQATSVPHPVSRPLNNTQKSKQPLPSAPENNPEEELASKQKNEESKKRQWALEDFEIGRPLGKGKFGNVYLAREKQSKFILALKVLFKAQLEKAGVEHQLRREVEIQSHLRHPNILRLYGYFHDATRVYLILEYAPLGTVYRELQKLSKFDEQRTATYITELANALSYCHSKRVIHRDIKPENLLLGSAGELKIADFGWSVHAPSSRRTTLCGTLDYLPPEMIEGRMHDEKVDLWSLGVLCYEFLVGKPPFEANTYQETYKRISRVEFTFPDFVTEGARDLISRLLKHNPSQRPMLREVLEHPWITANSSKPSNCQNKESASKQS
The note with it: at 0.1 µM.

The target in assay [11] is T3, Aurora kinase A (Homo sapiens). To be noted: at 1 µM.
The target in assay [12] is Aurora kinase B (Homo sapiens) (UniProt Q96GD4). The note with it: at 0.1 µM.
Chain of Aurora kinase B (Homo sapiens) (Q96GD4 whole entry): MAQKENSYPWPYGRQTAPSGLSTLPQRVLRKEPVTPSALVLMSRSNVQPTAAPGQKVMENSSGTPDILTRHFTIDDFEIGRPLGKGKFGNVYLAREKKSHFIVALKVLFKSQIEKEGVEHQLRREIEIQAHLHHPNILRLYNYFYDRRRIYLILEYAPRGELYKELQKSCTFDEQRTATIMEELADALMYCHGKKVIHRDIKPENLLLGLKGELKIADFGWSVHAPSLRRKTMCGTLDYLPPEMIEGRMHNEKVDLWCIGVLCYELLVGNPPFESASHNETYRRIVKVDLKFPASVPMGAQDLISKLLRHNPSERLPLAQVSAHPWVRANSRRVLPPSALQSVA
Assay [13] has the same target. The note with it: at 1 µM.
Assay [14] deals with T4, Aurora kinase C (Homo sapiens) (UniProt Q9UQB9).
T4 sequence (whole entry): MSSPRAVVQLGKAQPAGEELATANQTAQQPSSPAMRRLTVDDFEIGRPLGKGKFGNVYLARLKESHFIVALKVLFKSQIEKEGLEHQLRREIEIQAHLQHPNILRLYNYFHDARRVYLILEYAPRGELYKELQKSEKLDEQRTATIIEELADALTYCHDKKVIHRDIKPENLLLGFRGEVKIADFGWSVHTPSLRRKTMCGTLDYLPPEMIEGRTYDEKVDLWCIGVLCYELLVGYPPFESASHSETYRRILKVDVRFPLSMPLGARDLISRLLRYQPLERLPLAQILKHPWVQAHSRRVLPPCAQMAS
The note with it: at 0.1 µM.

The target in assay [15] is T4, Aurora kinase C (Homo sapiens). To be noted: at 1 µM.
The target of assay [16] is Serine/threonine-protein kinase 10 (Homo sapiens) (UniProt O94804). To be noted: at 0.1 µM.
Assay [17] has the same target. The note with it: at 1 µM.
Assay [18] concerns the target T5, Mitogen-activated protein kinase kinase kinase kinase 2 (Homo sapiens) (UniProt Q12851).
T5 sequence (whole entry): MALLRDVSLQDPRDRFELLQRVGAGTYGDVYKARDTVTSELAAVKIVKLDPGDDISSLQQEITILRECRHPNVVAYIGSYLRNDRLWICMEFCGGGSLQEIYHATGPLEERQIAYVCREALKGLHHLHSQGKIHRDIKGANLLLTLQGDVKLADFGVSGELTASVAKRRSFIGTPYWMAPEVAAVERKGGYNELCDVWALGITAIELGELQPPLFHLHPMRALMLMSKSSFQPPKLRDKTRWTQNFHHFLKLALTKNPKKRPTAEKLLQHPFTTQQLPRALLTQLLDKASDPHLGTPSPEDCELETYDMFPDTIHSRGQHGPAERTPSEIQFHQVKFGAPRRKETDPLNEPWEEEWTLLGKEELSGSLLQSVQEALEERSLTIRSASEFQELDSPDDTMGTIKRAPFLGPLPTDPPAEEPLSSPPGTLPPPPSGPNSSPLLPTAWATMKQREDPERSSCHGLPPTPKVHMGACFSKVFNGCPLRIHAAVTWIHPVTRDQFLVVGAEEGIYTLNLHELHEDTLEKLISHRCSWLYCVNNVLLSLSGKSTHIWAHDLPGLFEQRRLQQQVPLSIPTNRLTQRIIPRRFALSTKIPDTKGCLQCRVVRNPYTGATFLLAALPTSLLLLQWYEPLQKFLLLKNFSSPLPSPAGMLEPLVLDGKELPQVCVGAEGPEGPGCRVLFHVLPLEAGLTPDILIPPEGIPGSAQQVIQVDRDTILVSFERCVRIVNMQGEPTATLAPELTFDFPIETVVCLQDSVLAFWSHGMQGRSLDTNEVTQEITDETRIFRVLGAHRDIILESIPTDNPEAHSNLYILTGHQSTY
The note with it: at 0.1 µM.

Assay [19] has as its target T5, Mitogen-activated protein kinase kinase kinase kinase 2 (Homo sapiens). To be noted: at 1 µM.
For assay [20], the target named is Mitogen-activated protein kinase kinase kinase kinase 4 (Homo sapiens) (UniProt O95819). The note with it: at 0.1 µM.
Chain of Mitogen-activated protein kinase kinase kinase kinase 4 (Homo sapiens) (O95819 2-1239 limits assumed): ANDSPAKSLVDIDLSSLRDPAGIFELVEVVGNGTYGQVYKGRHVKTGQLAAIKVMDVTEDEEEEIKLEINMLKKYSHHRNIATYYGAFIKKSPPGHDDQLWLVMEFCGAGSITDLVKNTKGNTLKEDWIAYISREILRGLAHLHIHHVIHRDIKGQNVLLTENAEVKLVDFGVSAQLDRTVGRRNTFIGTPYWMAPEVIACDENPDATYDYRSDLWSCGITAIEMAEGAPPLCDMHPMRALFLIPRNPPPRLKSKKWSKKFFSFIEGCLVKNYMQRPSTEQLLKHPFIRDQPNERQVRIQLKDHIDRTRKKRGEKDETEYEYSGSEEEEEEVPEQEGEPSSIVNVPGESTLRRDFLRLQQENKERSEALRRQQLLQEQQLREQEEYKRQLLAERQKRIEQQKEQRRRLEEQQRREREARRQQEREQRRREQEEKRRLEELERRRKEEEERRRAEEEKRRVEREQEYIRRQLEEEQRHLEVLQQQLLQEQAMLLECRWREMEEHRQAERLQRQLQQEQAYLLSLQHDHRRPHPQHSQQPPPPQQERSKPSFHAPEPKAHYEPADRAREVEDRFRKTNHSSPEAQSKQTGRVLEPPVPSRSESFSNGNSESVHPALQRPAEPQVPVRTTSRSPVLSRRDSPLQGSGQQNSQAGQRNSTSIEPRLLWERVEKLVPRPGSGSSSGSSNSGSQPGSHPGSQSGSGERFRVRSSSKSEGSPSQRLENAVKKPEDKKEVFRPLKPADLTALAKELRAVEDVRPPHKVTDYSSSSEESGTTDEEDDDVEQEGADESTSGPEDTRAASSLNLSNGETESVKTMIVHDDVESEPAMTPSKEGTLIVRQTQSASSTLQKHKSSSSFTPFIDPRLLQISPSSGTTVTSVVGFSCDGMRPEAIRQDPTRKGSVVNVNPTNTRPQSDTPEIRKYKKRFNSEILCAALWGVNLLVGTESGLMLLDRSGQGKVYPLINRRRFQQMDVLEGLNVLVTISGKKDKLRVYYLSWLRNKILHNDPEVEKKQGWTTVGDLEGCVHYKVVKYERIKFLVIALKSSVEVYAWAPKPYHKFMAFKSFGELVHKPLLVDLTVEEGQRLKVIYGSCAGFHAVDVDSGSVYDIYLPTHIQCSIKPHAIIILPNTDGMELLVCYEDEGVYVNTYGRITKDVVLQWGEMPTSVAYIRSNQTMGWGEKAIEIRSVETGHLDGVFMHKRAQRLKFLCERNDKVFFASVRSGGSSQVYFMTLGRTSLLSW

Structures are written as SMILES.

Chain of High affinity nerve growth factor receptor (Homo sapiens) (P04629 33-796 limits assumed): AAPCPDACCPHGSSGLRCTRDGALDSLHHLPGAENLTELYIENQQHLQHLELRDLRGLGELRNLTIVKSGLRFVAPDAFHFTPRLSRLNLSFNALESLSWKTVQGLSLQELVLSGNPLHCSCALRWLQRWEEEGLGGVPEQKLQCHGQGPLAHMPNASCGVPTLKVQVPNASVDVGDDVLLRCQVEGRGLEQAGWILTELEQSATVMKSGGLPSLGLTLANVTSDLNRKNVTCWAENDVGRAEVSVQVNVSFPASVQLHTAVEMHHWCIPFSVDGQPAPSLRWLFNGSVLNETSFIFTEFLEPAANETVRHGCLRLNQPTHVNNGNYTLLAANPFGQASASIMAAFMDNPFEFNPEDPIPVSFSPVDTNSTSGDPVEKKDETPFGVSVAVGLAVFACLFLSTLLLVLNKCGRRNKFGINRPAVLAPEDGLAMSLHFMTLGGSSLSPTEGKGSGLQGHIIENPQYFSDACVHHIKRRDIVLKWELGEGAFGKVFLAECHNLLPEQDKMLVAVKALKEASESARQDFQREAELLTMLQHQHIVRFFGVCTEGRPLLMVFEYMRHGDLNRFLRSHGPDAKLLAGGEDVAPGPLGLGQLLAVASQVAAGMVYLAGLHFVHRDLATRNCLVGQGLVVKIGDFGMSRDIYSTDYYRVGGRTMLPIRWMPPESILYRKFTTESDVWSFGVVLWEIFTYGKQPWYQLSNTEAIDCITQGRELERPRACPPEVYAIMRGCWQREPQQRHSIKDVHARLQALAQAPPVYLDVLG

In general, inhibition refers to the change of the read-out against control, counted positive when it falls. Consider `CCn1c(-c2nonc2N)nc2ccccc21`, for which the inhibition is 2.11% in [1]; 1.05% in [2]; -0.82% in assay [3]; 0.03% in [4]; 0.89% in assay [5]; 3.75% in [6]. Moreover, the inhibition is 6.72% in assay [7]; -1.66% in assay [8]; 7.51% in [9]; 2.42% in assay [10]; 7.95% in [11]; 0.55% in [12]. The inhibition was 5.64% in assay [13]; -0.58% in assay [14]; 11.2% in [15]; 2.59% in assay [16]; 6.5% in assay [17]; 0.98% in assay [18]. The inhibition in [19] amounted to 3.67%; in assay [20], 4.69%.
Regarding `Cc1cccc(Nc2ncc(-c3ccccc3)o2)c1`, the inhibition was found to be 6.23% in [1]; 3.27% in assay [2]; 11.7% in [3]; 1.16% in assay [4]; 12.2% in [5]; 7.08% in assay [6]. Moreover, the inhibition stood at 5.35% in assay [7]; 1.38% in assay [8]; 6.17% in [9]; 2.74% in assay [10]; 7.93% in assay [11]; 3.4% in assay [12]. Also, the inhibition is 7.88% in assay [13]; 0.68% in assay [14]; 11.2% in assay [15]; 3.16% in [16]; 7.96% in [17]; 1.52% in [18]. Besides, the inhibition in [19] amounted to 4.15%; in assay [20], 2.79%.
Turning to `Cc1ccc2c(-c3ccnc(Nc4ccccc4)n3)c(-c3ccc(F)cc3)nn2n1`, the inhibition in assay [1] came out at 31.6%; in [2] it was 5.12%; in assay [3], 20.2%; in assay [4], 4.3%; in assay [5], 11.8%; in [6], 8.09%. Besides, the inhibition in [7] was 31.4%; in assay [8], -4.65%; in [9], 6.11%; in assay [10], 3.75%; in assay [11], 16.4%; in [12] it was -4.16%. For the same compound, the inhibition in [13] turned out to be 12.9%; in assay [14], 2.67%; in assay [15] it was 25.2%; in [16], 7.71%; in [17] it was 22.8%; in [18], 0.67%. Besides, the inhibition in assay [19] worked out at 3.98%; in [20], 12.3%.
On to `CNC(=O)c1cncc(/C=C/c2ccccc2Cl)c1`, for which the inhibition in assay [1] was -0.75%; in [2] it was -1.43%; in assay [3] it was 2.71%; in assay [4], -1.83%; in assay [5], 3.94%; in assay [6], 4.15%. The inhibition in assay [7] turned out to be 16%; in assay [8], 2.63%; in assay [9] it was 5.89%; in [10] it was 1.14%; in assay [11], 12%; in assay [12] it was 2.57%. Further, the inhibition in assay [13] is 7.3%; in assay [14], 5.27%; in assay [15] it was -3.84%; in [16], 3.92%; in [17], 8.22%; in assay [18] it was 1.8%. In addition, the inhibition came out at 2.04% in [19] and 2.52% in assay [20].
